Assay results from PubChem BioAssay.
The source made the active and inactive calls.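 How the source made its calls, unless noted: active means visually confirmed hit in the image check and inhibition above 20%; inconclusive means visually confirmed hit but inhibition not above 20%; inactive means no visual hit in the image check.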

Assays:
[1] = inhibitors of TNFa-induced NFkB p65 translocation, primary screen, imaging, HUVEC, MLSMR starter and 10KST1 sets (AID 438;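 active means inhibition above 20% together with a positive visual image hit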;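 further: compound added about 3h40 before a 20 min TNFalpha stimulation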;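 on inhibition: signal is the nuclear over cytoplasmic p65 intensity ratio per well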); conditions: HUVEC TNFa-induced p65 nuclear translocation; cell count: measured here: nuclei count (cytotoxicity indicator), at 2.08 µM; inhibition: at 2 µM, stronger effect = higher value, 0% TNFa-plus-vehicle, 100% no-TNFa wells
[2] = inhibitors of mutant huntingtin aggregation, primary screen, imaging, exon1htt(103Q)mCFP cells, high-content imaging (AID 483;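 active means visual image review flags a hit and inhibition of aggregation exceeds 20%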;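 further: compound exposure lasted 3 days before fixation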;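 on nuclei count: percent of the per-plate median nuclei count of sample wells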); conditions: exon1htt(103Q)mCFP cell line, aggregate imaging, at 2 µM; inhibition of aggregation: stronger effect = higher value; nuclei count: measured here: cell count, toxicity
[3] = inhibitors of E-selectin induction by TNFa, primary screen, imaging, HUVEC, immunofluorescence, MLSMR starter and 10KST1 sets (AID 487); conditions: HUVEC TNFalpha-induced E-selectin immunofluorescence imaging, at 2 µM; inhibition: stronger effect = higher value; nuclei count: measured here: cell number, toxicity;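 on inhibition: signal is fraction of cell area covered by stained E-selectin grains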;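 on nuclei count: 100% = median nuclei count of all wells on the same plate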
[4] = target: Voltage-gated potassium channel subunit beta-2 (Rattus norvegicus) (UniProt P62483); assay: KvBeta enzyme negative modulators, primary screen, biochemical, NADPH fluorescence (AID 622;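 active means fluorescence slope higher than the sample average by over 3 SD, cut at about -0.22 in these data, passing the limit was not always enough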;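 further: slope of raw intensity against log time taken from 70 to 1610 s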); conditions: recombinant KvBeta, 4-cyanobenzaldehyde reduction, at 10 µM, stronger effect = higher value
[5] = target: Voltage-gated potassium channel subunit beta-2 (Rattus norvegicus) (UniProt P62483); assay: KvBeta positive modulators, primary screen, biochemical, NADPH fluorescence (AID 623;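 active means NADPH fluorescence slope more negative than the mean of all samples by about 3 SD, 99.7% confidence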;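 further: fluorescence intensity change per second fitted from 20 to 320 s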); conditions: Recombinant KvBeta, NADPH fluorescence decrease slope, 10 min; at 10 µM; stronger effect = lower value
[6] = target: Alpha-2C adrenergic receptor (Homo sapiens) (UniProt P18825); assay: modulators of alpha2C/GIRK thallium flux, primary screen, cell-based, HEK293 alpha2C/GIRK1/2 (AID 624;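 active means fluorescence slope after compound addition differing from the mean of all screened samples at 99.7% confidence, in either direction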;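 further: slope of fluorescence ratio to pre-addition baseline per second over 15 to 24 s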); conditions: thallium flux BTC fluorescence, at 10 µM, actives lie on both sides
[7] = inhibitors of Sendai virus-induced IRF3 signaling, primary screen, TLR/RLR signaling modifier project, cell-based, Sendai virus stimulus, luciferase, 10K MLSCN set (AID 602276;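 active means inhibition at or above 50% at 10 µM; inactive means inhibition below 50%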;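 further: firefly luciferase from ISG56 promoter only with Renilla not read in this screen; 0% = Sendai virus plus DMSO and 100% = medium plus DMSO without virus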); conditions: HEK293 RL24 IRF3 luciferase reporter, at 10 µM, stronger effect = higher value
[8] = inhibitors of poly I:C-induced TLR3 signaling, primary screen, cell-based, poly I:C stimulus, luciferase, 10K MLSCN set (AID 602277;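 active means inhibition of the reporter signal at or above 50%; inactive means inhibition below 50%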); conditions: HEK293-TLR3 RL24 IRF3 luciferase reporter, at 10 µM, stronger effect = higher value

Voltage-gated potassium channel subunit beta-2 (Rattus norvegicus), sequence (P62483 whole entry, looked up): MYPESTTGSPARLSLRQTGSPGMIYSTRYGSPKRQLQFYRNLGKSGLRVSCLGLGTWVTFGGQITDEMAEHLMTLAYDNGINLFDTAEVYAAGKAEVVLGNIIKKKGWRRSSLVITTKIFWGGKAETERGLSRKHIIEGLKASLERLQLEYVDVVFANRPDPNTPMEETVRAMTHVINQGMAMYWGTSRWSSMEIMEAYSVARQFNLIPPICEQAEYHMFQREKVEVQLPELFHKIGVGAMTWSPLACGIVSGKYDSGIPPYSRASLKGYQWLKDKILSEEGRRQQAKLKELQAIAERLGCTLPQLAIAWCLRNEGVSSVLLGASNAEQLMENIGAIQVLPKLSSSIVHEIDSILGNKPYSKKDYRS
Alpha-2C adrenergic receptor (Homo sapiens), sequence (P18825 whole entry, looked up): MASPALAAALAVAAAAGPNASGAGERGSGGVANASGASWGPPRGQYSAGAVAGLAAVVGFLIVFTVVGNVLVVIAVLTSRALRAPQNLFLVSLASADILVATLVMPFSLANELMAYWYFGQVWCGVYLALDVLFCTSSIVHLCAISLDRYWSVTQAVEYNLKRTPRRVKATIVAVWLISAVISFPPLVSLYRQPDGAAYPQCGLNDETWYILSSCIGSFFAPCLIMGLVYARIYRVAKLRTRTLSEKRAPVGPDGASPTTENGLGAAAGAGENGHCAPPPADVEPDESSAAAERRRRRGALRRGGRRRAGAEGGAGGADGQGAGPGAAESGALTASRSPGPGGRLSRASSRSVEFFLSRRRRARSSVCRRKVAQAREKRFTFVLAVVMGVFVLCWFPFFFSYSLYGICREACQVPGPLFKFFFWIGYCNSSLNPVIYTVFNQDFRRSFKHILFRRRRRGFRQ

| SMILES | cell count [1] | inhibition [1] | inhibition of aggregation [2] | nuclei count [2] [%] | inhibition [3] | nuclei count [3] [%] | fluorescence slope [4] | NADPH fluorescence slope [5] | slope [6] | inhibition [7] | inhibition [8] |
| --- | --- | --- | --- | --- | --- | --- | --- | --- | --- | --- | --- |
| Cc1cccc(NC(=O)c2ccc3ccccc3n2)n1 | 408 | -4.5% (inactive) | 0.8% (inactive) | 86.6 | -50.9% (inactive) | 95.8 | -0.303 (inactive) | -1.5e-05 (inactive) | 0.0061 (inactive) | -11.1% (inactive) | -91.5% (inactive) |
| COC(=O)C(C)Sc1nc2c(c(=O)n1-c1ccccc1)SCC2 (stereo not drawn) | 330 | -1.4% (inactive) | -6.6% (inactive) | 113 | -51.5% (inactive) | 150 | -0.523 (inactive) | -7.6e-05 (inactive) | 0.00467 (inactive) | 7.35% (inactive) | 13.2% (inactive) |
| O=C(O)C1CCCN1S(=O)(=O)c1ccc2ccccc2c1 (stereo not drawn) | 609 | -3.4% (inactive) | -2.3% (inactive) | 89.5 | -83.6% (inactive) | 106 | -0.627 (inactive) | -2e-06 (inactive) | 0.00297 (inactive) | -1.98% (inactive) | -11.3% (inactive) |
| O=C(Cn1cnc2c(nnn2Cc2ccc(Cl)cc2)c1=O)NCC1CCCO1 (stereo not drawn) | 641 | -18.8% (inactive) | -21.6% (inactive) | 89.2 | -89.9% (inactive) | 132 | -0.522 (inactive) | -4.5e-06 (inactive) | 0.00509 (inactive) | 16.8% (inactive) | 26% (inactive) |
| Cc1cc(C)nc(N2CCC(C(=O)NC3CCCCCC3)CC2)n1 | 502 | -11.2% (inactive) | 25.2% (inactive) | 93.6 | 19.9% (inactive) | 90.5 | -0.508 (inactive) | 6.6e-06 (inactive) | 0.00535 (inactive) | 16.4% (inactive) | 16.2% (inactive) |
| O=C(Nc1ccncc1)c1cccc(F)c1 | 559 | -6.9% (inactive) | -1.2% (inactive) | 95.4 | -13.5% (inactive) | 68.8 | -0.375 (inactive) | -4.9e-05 (inactive) | 0.00567 (inactive) | 12.9% (inactive) | 13.8% (inactive) |
| CCOC(=O)C1=C(C)Nc2nnnn2C1c1ccc(OC)c(Br)c1 (stereo not drawn) | 635 | 5.8% (inactive) | -8.3% (inactive) | 94.6 | 2.7% (inactive) | 111 | -0.574 (inactive) | -1.5e-05 (inactive) | 0.00761 (inactive) | -20% (inactive) | -12.8% (inactive) |
| O=C(NCC(=O)N(Cc1cccs1)C(C(=O)NC1CCCC1)c1ccncc1)c1ccco1 (stereo not drawn) | 478 | -2.9% (inactive) | -19.3% (inactive) | 107 | -26.6% (inactive) | 114 | -0.25 (inactive) | -2e-05 (inactive) | 0.00557 (inactive) | 13.3% (inactive) | 16.2% (inactive) |
| CCOC(=O)c1ccccc1NC1c2ccccc2C(=O)N1C1CCN(C(=O)OCC)CC1 (stereo not drawn) | 548 | -9.7% (inactive) | -12% (inactive) | 65.3 | -10.1% (inactive) | 109 | -0.463 (inactive) | -3.3e-05 (inactive) | 0.00667 (inactive) | 14.7% (inactive) | 38.1% (inactive) |
| CCN(CC)CCCNC(=O)c1cn(C)c2ccc(S(=O)(=O)N(C)C)cc2c1=O | 559 | -2.8% (inactive) | -53.9% (inactive) | 73.6 | 69.2% (active) | 98.9 | -0.587 (inactive) | -3.7e-05 (inactive) | 0.00615 (inactive) | 7.25% (inactive) | 33.2% (inactive) |
| O=c1c2cc(Cl)ccc2[nH]c(=S)n1Cc1ccco1 | 439 | 5.3% (inactive) | 13.5% (inactive) | 89.7 | -36.1% (inactive) | 102 | -0.597 (inactive) | -4.8e-05 (inactive) | 0.00334 (inactive) | 9.24% (inactive) | 20.2% (inactive) |
| CCCOC(=O)c1[nH]c2c(c1C)C(=O)CC(c1cc(OC)c(OC)c(OC)c1)C2 (stereo not drawn) | 803 | 1.2% (inactive) | 2.2% (inactive) | 114 | -90.3% (inactive) | 118 | -0.567 (inactive) | -2.6e-05 (inactive) | 0.00599 (inactive) | 0.863% (inactive) | -18.2% (inactive) |
| O=C(c1ccco1)N1CCN(C(=O)c2cc3c(s2)-c2ccccc2OC3)CC1 | 684 | -5% (inactive) | -23% (inactive) | 131 | 4.9% (inactive) | 102 | -0.0429 (inactive) | 3.2e-05 (inactive) | 0.00801 (inactive) | -15% (inactive) | -25.8% (inactive) |
| Cc1cccc(-c2cc3nc4c(c(N5CCC6(CC5)OCCO6)n3n2)CCCC4)c1 | 627 | -5.5% (inactive) | 19.8% (inactive) | 116 | -139% (inactive) | 156 | -0.419 (inactive) | 4.7e-05 (inactive) | 0.00699 (inactive) | -1.5% (inactive) | -27.3% (inactive) |
| Cc1nc2ccccn2c1/C(O)=C1\C(=O)C(=O)N(CCCN(C)C)C1c1ccc(F)cc1 (stereo not drawn) | 507 | 21.6% (inactive) | -28.8% (inactive) | 92.5 | -54.5% (inactive) | 122 | -0.566 (inactive) | 1.9e-05 (inactive) | 0.00687 (inactive) | 6.26% (inactive) | 3.28% (inactive) |
| Cc1nc2c(-c3ccccc3)c(C)nn2c(C)c1CCC(=O)NCc1ccco1 | 545 | -1.1% (inactive) | -8.9% (inactive) | 84.3 | -61.2% (inactive) | 102 | -0.584 (inactive) | 1.5e-05 (inactive) | 0.00663 (inactive) | 9.03% (inactive) | 31.1% (inactive) |
| CC(NC(=O)C1CC1)C(c1cccs1)N1CCN(c2ccccc2)CC1 (stereo not drawn) | 884 | 4.2% (inactive) | -7.2% (inactive) | 100 | -17.3% (inactive) | 116 | -0.495 (inactive) | -3e-05 (inactive) | 0.00607 (inactive) | 6.3% (inactive) | 23.6% (inactive) |
| CCCC(=O)N1CC(=O)Nc2ccc(C)cc2C1c1ccc(F)cc1 (stereo not drawn) | 698 | -9.1% (inactive) | 7.9% (inactive) | 103 | -21.3% (inactive) | 111 | -0.513 (inactive) | -3e-05 (inactive) | 0.00518 (inactive) | 3.95% (inactive) | 24.9% (inactive) |
| CCCCCCc1ccc(-c2ncc(N)cn2)cc1 | 478 | 3.5% (inactive) | 26.5% (inactive) | 110 | -42.4% (inactive) | 109 | -0.509 (inactive) | 6.3e-06 (inactive) | 0.00484 (inactive) | -9.96% (inactive) | -78.9% (inactive) |
| CCn1c(=S)ccc2ccc(OC)cc21 | 296 | 5.3% (inactive) | -4.2% (inactive) | 77.6 | -13.4% (inactive) | 120 | -0.599 (inactive) | -9.6e-06 (inactive) | 0.0055 (inactive) | -6.3% (inactive) | 29% (inactive) |
| O=C(Nc1cnccn1)c1cccs1 | 655 | -17.2% (inactive) | -13.1% (inactive) | 122 | -34.1% (inactive) | 110 | -0.517 (inactive) | -2.8e-05 (inactive) | 0.00591 (inactive) | 10.2% (inactive) | 12.3% (inactive) |
| COc1ccc2cc(C(=O)NCc3ccco3)c(=Nc3ccc(C(=O)O)cc3)oc2c1 | 507 | -12.8% (inactive) | 19% (inactive) | 96.3 | -56.7% (inactive) | 120 | -0.372 (inactive) | -5.2e-05 (inactive) | 0.00401 (inactive) | 16.4% (inactive) | 3.42% (inactive) |
| O=S(=O)(c1ccc(-c2csc(-c3cccnc3)n2)cc1)N1CCCCC1 | 372 | -1.7% (inactive) | -2% (inactive) | 102 | -30.5% (inactive) | 116 | -0.604 (inactive) | -9e-06 (inactive) | 0.0051 (inactive) | -0.353% (inactive) | -37.2% (inactive) |
| CC1(C)Cc2cccc(OCC(O)CN3CCN(c4ccccn4)CC3)c2O1 (stereo not drawn) | 518 | -7.3% (inactive) | 3.5% (inactive) | 92.3 | -90.2% (inactive) | 111 | -0.624 (inactive) | -2e-05 (inactive) | 0.00547 (inactive) | -6.85% (inactive) | -0.552% (inactive) |
| Clc1cccc(-c2nnc3sc(-c4ccccc4)nn23)c1 | 625 | -3% (inactive) | -8% (inactive) | 108 | -30.8% (inactive) | 104 | -0.372 (inactive) | -5.3e-05 (inactive) | 0.0065 (inactive) | -35.9% (inactive) | -59.7% (inactive) |
| Cc1occc1-c1nc(-c2ccncc2)no1 | 706 | 7.3% (inactive) | 6% (inactive) | 95.3 | -46.6% (inactive) | 126 | -0.523 (inactive) | 1.8e-05 (inactive) | 0.00583 (inactive) | -46.9% (inactive) | -90.8% (inactive) |
| Cc1cccc(-n2ncc3c(NCCCn4ccnc4)ncnc32)c1 | 604 | 1.3% (inactive) | 30.9% (inactive) | 99.7 | -29.8% (inactive) | 119 | -0.45 (inactive) | -4.7e-05 (inactive) | 0.00546 (inactive) | -63.1% (inactive) | -121% (inactive) |
| CCC(CC)C(=O)NCCc1cc2ccc(C)cc2[nH]c1=O | 643 | 0.5% (inactive) | 3% (inactive) | 117 | -15.4% (inactive) | 111 | -0.556 (inactive) | -3.5e-05 (inactive) | 0.00557 (inactive) | 14.3% (inactive) | 26.1% (inactive) |
